Where “and” joins values, the source holds several entries; their conditions need not be identical. Equal values may be shown once. The campaign covered roughly 5,500 compounds. About 2,000 (36%) were called active. Roughly 18% stayed inconclusive and do not appear here. Rule as the data show it: active = normalized growth mostly below about 0.91 (no sharp cut-off); inconclusive = no clear call, values can overlap the other calls; inactive = mostly above about 0.92. The list shows a part of the results. A structure can be active in one record and inactive in another.
Test: chemical genetic growth profiling, strain panel (AID 1159580);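 also: tested at 20 µM; growth read once vehicle control cultures reached saturation at 30 °C; 1 = growth at the plate median or of vehicle wells; lower values mean less growth of the strain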
Conditions: growth OD

## Cc1nc2sccn2c(=O)c1CCN1CCC(=C(c2ccc(F)cc2)c2ccc(F)cc2)CC1
S. cerevisiae deletion strains, locus YAL013W, strain DEP1, stronger effect = lower value
  normalized growth: 0.65 (active) and 1.01 (inactive)
S. cerevisiae deletion strains, locus YAL040C, strain CLN3, stronger effect = lower value
  normalized growth: 1 (inactive)
S. cerevisiae deletion strains, locus YBR021W, strain FUR4, stronger effect = lower value
  normalized growth: 0.338 (active)
S. cerevisiae deletion strains, locus YBR229C, strain ROT2, stronger effect = lower value
  normalized growth: 0.992 (inactive)
S. cerevisiae deletion strains, locus YCL029C, strain bik1, stronger effect = lower value
  normalized growth: 0.885 (active)
S. cerevisiae deletion strains, locus YCL061C, strain MRC1 (second series), stronger effect = lower value
  normalized growth: 1 (inactive)
S. cerevisiae deletion strains, locus YDL035C, strain GPR1, stronger effect = lower value
  normalized growth: 0.536 (active)
S. cerevisiae deletion strains, locus YDL074C, strain BRE1, stronger effect = lower value
  normalized growth: 0.395 (active)
S. cerevisiae deletion strains, locus YDL101C, strain DUN1, stronger effect = lower value
  normalized growth: 0.758 (active)
S. cerevisiae deletion strains, locus YDL134C, strain PPH21, stronger effect = lower value
  normalized growth: 0.404 (active)
S. cerevisiae deletion strains, locus YDL185W, strain tfp1, stronger effect = lower value
  normalized growth: 1.01 (inactive)
S. cerevisiae deletion strains, locus YDL192W, strain arf1, stronger effect = lower value
  normalized growth: 0.844 (active)
S. cerevisiae deletion strains, locus YDR101C, strain arx1, stronger effect = lower value
  normalized growth: 0.945 (inactive)
S. cerevisiae deletion strains, locus YDR150W, strain NUM1, stronger effect = lower value
  normalized growth: 0.802 (active) and 0.999 (inactive)
S. cerevisiae deletion strains, locus YDR162C, strain NBP2, stronger effect = lower value
  normalized growth: 0.0773 (active)
S. cerevisiae deletion strains, locus YDR318W, strain mcm21, stronger effect = lower value
  normalized growth: 0.865 (active)
S. cerevisiae deletion strains, locus YDR363W, strain ESC2, stronger effect = lower value
  normalized growth: 1.01 (inactive)
S. cerevisiae deletion strains, locus YDR388W, stronger effect = lower value
  normalized growth: 0.222 (active)
S. cerevisiae deletion strains, locus YDR502C, strain sam2, stronger effect = lower value
  normalized growth: 0.832 (active)
S. cerevisiae deletion strains, locus YEL061C, strain CIN8, stronger effect = lower value
  normalized growth: 0.672 (active)
S. cerevisiae deletion strains, locus YER002W, strain NOP16, stronger effect = lower value
  normalized growth: 1.21 [resistant] (active)
S. cerevisiae deletion strains, locus YER110C, stronger effect = lower value
  normalized growth: 1 (inactive)
S. cerevisiae deletion strains, locus YER155C, strain BEM2, stronger effect = lower value
  normalized growth: 0.897 (active)
S. cerevisiae deletion strains, locus YER167W, strain BCK2, stronger effect = lower value
  normalized growth: 0.692 (active)
S. cerevisiae deletion strains, locus YGL078C, strain dbp3, stronger effect = lower value
  normalized growth: 1 (inactive)
S. cerevisiae deletion strains, locus YGL086W, strain mad1, stronger effect = lower value
  normalized growth: 0.808 (active)
S. cerevisiae deletion strains, locus YGL248W, strain PDE1, stronger effect = lower value
  normalized growth: 0.511 (active)
S. cerevisiae deletion strains, locus YGR078C, strain PAC10, stronger effect = lower value
  normalized growth: 0.695 (active)
S. cerevisiae deletion strains, locus YGR135W, strain pre9, stronger effect = lower value
  normalized growth: 0.683 (active)
S. cerevisiae deletion strains, locus YGR229C, strain SMI1, stronger effect = lower value
  normalized growth: 0.132 (active) and 0.945 (inactive)
S. cerevisiae deletion strains, locus YGR252W, strain gcn5, stronger effect = lower value
  normalized growth: 0.487 (active)
S. cerevisiae deletion strains, locus YHR030C, strain SLT2, stronger effect = lower value
  normalized growth: 0.65 (active) and 0.981 (inactive)
S. cerevisiae deletion strains, locus YHR079C, strain IRE1 (second series), stronger effect = lower value
  normalized growth: 0.902 (active)
S. cerevisiae deletion strains, locus YHR079C, strain IRE1, stronger effect = lower value
  normalized growth: 0.959 (inactive)
S. cerevisiae deletion strains, locus YHR094C, strain hxt1, stronger effect = lower value
  normalized growth: 1 (inactive)
S. cerevisiae deletion strains, locus YHR200W, strain rpn10, stronger effect = lower value
  normalized growth: 0.914 (active)
S. cerevisiae deletion strains, locus YIL066C, strain RNR3, stronger effect = lower value
  normalized growth: 0.571 (active)
S. cerevisiae deletion strains, locus YIL073C, strain SPO22, stronger effect = lower value
  normalized growth: 0.279 (active)
S. cerevisiae deletion strains, locus YIL125W, strain kgd1, stronger effect = lower value
  normalized growth: 1 (inactive)
S. cerevisiae deletion strains, locus YIR030C, strain dcg1, stronger effect = lower value
  normalized growth: 0.917 (active)
S. cerevisiae deletion strains, locus YJL095W, strain BCK1, stronger effect = lower value
  normalized growth: 0.354 (active) and 0.987 (inactive)
S. cerevisiae deletion strains, locus YJL134W, strain LCB3, stronger effect = lower value
  normalized growth: 1.01 (inactive)
S. cerevisiae deletion strains, locus YJL168C, strain set2, stronger effect = lower value
  normalized growth: 0.998 (inactive)
S. cerevisiae deletion strains, locus YJL187C, strain SWE1 (second series), stronger effect = lower value
  normalized growth: 0.547 (active)
S. cerevisiae deletion strains, locus YJR043C, strain POL32, stronger effect = lower value
  normalized growth: 0.69 (active)
S. cerevisiae deletion strains, locus YJR066W, strain TOR1, stronger effect = lower value
  normalized growth: 0.965 (inactive)
S. cerevisiae deletion strains, locus YJR075W, strain HOC1, stronger effect = lower value
  normalized growth: 0.36 (active) and 0.998 (inactive)
S. cerevisiae deletion strains, locus YKL009W, strain mrt4, stronger effect = lower value
  normalized growth: 0.967 (inactive)
S. cerevisiae deletion strains, locus YKL068W, stronger effect = lower value
  normalized growth: 0.999 (inactive)
S. cerevisiae deletion strains, locus YKL085W, strain MDH1 (second series), stronger effect = lower value
  normalized growth: 0.992 (inactive)
S. cerevisiae deletion strains, locus YKL085W, strain MDH1, stronger effect = lower value
  normalized growth: 0.992 (inactive)
S. cerevisiae deletion strains, locus YKL190W, strain CNB1, stronger effect = lower value
  normalized growth: 0.604 (active)
S. cerevisiae deletion strains, locus YKR001C, strain vps1, stronger effect = lower value
  normalized growth: 0.139 (active)
S. cerevisiae deletion strains, locus YLR039C, strain RIC1, stronger effect = lower value
  normalized growth: 0.303 (active)
S. cerevisiae deletion strains, locus YLR058C, strain SHM2, stronger effect = lower value
  normalized growth: 0.613 (active)
S. cerevisiae deletion strains, locus YLR102C, strain apc9, stronger effect = lower value
  normalized growth: 0.999 (inactive)
S. cerevisiae deletion strains, locus YLR113W, strain HOG1, stronger effect = lower value
  normalized growth: 0.979 (inactive)
S. cerevisiae deletion strains, locus YLR262C, strain YPT6, stronger effect = lower value
  normalized growth: 0.289 (active)
S. cerevisiae deletion strains, locus YLR268W, strain sec22, stronger effect = lower value
  normalized growth: 0.624 (active)
S. cerevisiae deletion strains, locus YLR330W, strain CHS5, stronger effect = lower value
  normalized growth: 0.833 (active)
S. cerevisiae deletion strains, locus YLR342W, strain FKS1 (second series), stronger effect = lower value
  normalized growth: 0.56 (active)
S. cerevisiae deletion strains, locus YLR371W, strain rom2, stronger effect = lower value
  normalized growth: 0.978 (inactive)
S. cerevisiae deletion strains, locus YLR418C, strain cdc73, stronger effect = lower value
  normalized growth: 0.451 (active)
S. cerevisiae deletion strains, locus YML016C, strain PPZ1, stronger effect = lower value
  normalized growth: 0.65 (active)
S. cerevisiae deletion strains, locus YML032C, strain rad52, stronger effect = lower value
  normalized growth: 0.825 (active)
S. cerevisiae deletion strains, locus YML124C, strain tub3, stronger effect = lower value
  normalized growth: 1 (inactive)
S. cerevisiae deletion strains, locus YMR078C, strain ctf18, stronger effect = lower value
  normalized growth: 1 (inactive)
S. cerevisiae deletion strains, locus YMR223W, strain ubp8, stronger effect = lower value
  normalized growth: 0.816 (active)
S. cerevisiae deletion strains, locus YMR263W, strain SAP30, stronger effect = lower value
  normalized growth: 0.733 (active) and 1 (inactive)
S. cerevisiae deletion strains, locus YMR307W, strain GAS1, stronger effect = lower value
  normalized growth: 0.206 (active) and 1.03 (inactive)
S. cerevisiae deletion strains, locus YNL067W, strain RPL9B, stronger effect = lower value
  normalized growth: 0.72 (active)
S. cerevisiae deletion strains, locus YNL128W, strain TEP1, stronger effect = lower value
  normalized growth: 0.637 (active) and 1.1 (inactive)
S. cerevisiae deletion strains, locus YNL153C, strain GIM3, stronger effect = lower value
  normalized growth: 0.732 (active) and 0.816 (inactive)
S. cerevisiae deletion strains, locus YNL175C, strain NOP13, stronger effect = lower value
  normalized growth: 1.28 [resistant] (active)
S. cerevisiae deletion strains, locus YNL183C, strain NPR1, stronger effect = lower value
  normalized growth: 0.935 (inactive)
S. cerevisiae deletion strains, locus YNL197C, strain WHI3, stronger effect = lower value
  normalized growth: 1.19 [resistant] (active)
S. cerevisiae deletion strains, locus YNL233W, strain BNI4, stronger effect = lower value
  normalized growth: 0.573 (active)
S. cerevisiae deletion strains, locus YNL250W, strain rad50, stronger effect = lower value
  normalized growth: 0.988 (inactive)
S. cerevisiae deletion strains, locus YNL271C, strain bni1, stronger effect = lower value
  normalized growth: 0.992 (inactive)
S. cerevisiae deletion strains, locus YNL298W, strain CLA4, stronger effect = lower value
  normalized growth: 0.999 (inactive)
S. cerevisiae deletion strains, locus YNL307C, strain MCK1, stronger effect = lower value
  normalized growth: 0.863 (active)
S. cerevisiae deletion strains, locus YNL322C, strain KRE1, stronger effect = lower value
  normalized growth: 0.67 (active)
S. cerevisiae deletion strains, locus YNR052C, strain pop2, stronger effect = lower value
  normalized growth: 0.773 (active)
S. cerevisiae deletion strains, locus YOL006C, strain TOP1, stronger effect = lower value
  normalized growth: 0.138 (active)
S. cerevisiae deletion strains, locus YOL012C, strain htz1
  normalized growth: 0.498 (inactive)
S. cerevisiae deletion strains, locus YOL147C, strain pex11, stronger effect = lower value
  normalized growth: 0.984 (inactive)
S. cerevisiae deletion strains, locus YOR061W, strain CKA2, stronger effect = lower value
  normalized growth: 0.646 (active)
S. cerevisiae deletion strains, locus YOR069W, strain VPS5, stronger effect = lower value
  normalized growth: 0.861 (active)
S. cerevisiae deletion strains, locus YOR083W, strain WHI5 (second series), stronger effect = lower value
  normalized growth: 0.985 (inactive)
S. cerevisiae deletion strains, locus YOR136W, strain idh2, stronger effect = lower value
  normalized growth: 0.94 (inactive)
S. cerevisiae deletion strains, locus YOR144C, strain elg1, stronger effect = lower value
  normalized growth: 1.01 (inactive)
S. cerevisiae deletion strains, locus YOR184W, strain ser1, stronger effect = lower value
  normalized growth: 0.729 (active)
S. cerevisiae deletion strains, locus YOR231W, strain MKK1, stronger effect = lower value
  normalized growth: 0.999 (inactive)
S. cerevisiae deletion strains, locus YOR316C, strain cot1, stronger effect = lower value
  normalized growth: 0.996 (inactive)
S. cerevisiae deletion strains, locus YPL055C, strain LGE1, stronger effect = lower value
  normalized growth: 0.268 (active)
S. cerevisiae deletion strains, locus YPL256C, strain CLN2, stronger effect = lower value
  normalized growth: 0.962 (inactive)
S. cerevisiae deletion strains, locus YPR119W, strain clb2, stronger effect = lower value
  normalized growth: 1.01 (inactive)
S. cerevisiae deletion strains, locus YPR141C, strain kar3, stronger effect = lower value
  normalized growth: 0.997 (inactive)
S. cerevisiae deletion strains, locus YPR163C, strain tif3, stronger effect = lower value
  normalized growth: 0.722 (active)
S. cerevisiae deletion strains, locus YPR167C, strain met16, stronger effect = lower value
  normalized growth: 0.906 (active)
S. cerevisiae deletion strains, strain wtn01, stronger effect = lower value
  normalized growth: 0.776 (active)
S. cerevisiae strains, strain wild type, stronger effect = lower value
  normalized growth: 0.592 (active)
